# Test results from PubChem BioAssay.
# Results filed as inconclusive are left out. Calls of active or inactive are those of the source. Unless noted, the limit is not given here; nearly all actives have AC50 up to about 26 µM.
# Legend:
# [1] = growth inhibition of DIPG glioma cells, dose response, cell-based, SU-DIPG-XVII, MIPE5.0, CellTiter-Glo, qHTS (AID 1347060); details: SU-DIPG-XVII viability, CellTiter-Glo ATP luminescence;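 as to AC50: cells exposed to compound for 48 hours before viability readout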
# [2] = growth inhibition of DIPG glioma cells, dose response, cell-based, SU-DIPG-XIII, MIPE5.0, CellTiter-Glo, qHTS (AID 1347064; cut-off not given, nearly all actives have AC50 up to about 23 µM;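 as to AC50: cells exposed to compound for 48 hours before the viability read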); details: SU-DIPG-XIII viability, CellTiter-Glo ATP luminescence
# [3] = viability loss in pontine glioma line – cell-based, SU-DIPG-XXV, MIPE5.0, CellTiter-Glo, qHTS, dose response (AID 1347065); details: CellTiter-Glo ATP luminescence;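 also: cells exposed to compound for 48 hours before ATP readout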
# [4] = SU-DIPG-XXV glioma cell viability, MIPE5.0 library, qHTS (AID 1347068; cut-off not given, nearly all actives have IC50 up to about 30 µM;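 as to IC50: cells exposed to compound for 48 hours before viability readout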)
# [5] = JHH-DIPG-1 glioma cell viability, MIPE5.0 library, CellTiter-Glo luminescence, qHTS (AID 1347067); details: JHH-DIPG-1 glioma viability, CellTiter-Glo ATP luminescence;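 also: cells exposed to compound for 48 hours before readout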
# [6] = sensitizers of A549 cells to miR-34 induction, primary screen, imaging, A549 dox-inducible miR-34, nuclei and caspase counts (AID 1347080;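 active = compounds whose cell count with miR-34 switched on is under 0.7 times the count with it off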); details: A549 miR-34 inducible, Hoechst nuclei count, 48 h
# [7] = survival rescue of mitochondrial mutant cells in low glucose, primary screen, MELAS cybrids, Rieske KO mouse fibroblasts, CellTiter-Glo (AID 1508586;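 active = mean z-score across replicates of 1.96 or higher in either the MELAS or the Rieske mutant cell line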;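 also: z relative to plate mean and SD of compound and empty wells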)
# [8] = stronger effect = lower value, cell number ratio, induced over uninduced
# [9] = measured here: relative caspase fold change +Dox/-Dox
# [10] = measured here: total cells with miR-34 induction, stronger effect = lower value
# [11] = measured here: total cells without miR-34 induction
# [12] = MELAS cybrid survival, CellTiter-Glo 48 h, stronger effect = higher value
# [13] = Rieske KO mouse fibroblast survival, CellTiter-Glo 72 h
smiles,measurement,setting,value
O=C(O)c1ccc(CN2CCC(CN[C@@H]3C[C@H]3c3ccccc3)CC2)cc1,outcome,[1],inactive
same,outcome,[2],inactive
same,outcome,[3],inactive
same,outcome,[4],inactive
Cc1ccc(Nc2ncc3c(n2)N(C)C(=O)N(c2cc(NC(=O)c4cccc(C(F)(F)F)c4)ccc2C)C3)cn1,AC50,[1],0.105 µM (active)
same,AC50,[2],0.0742 µM (active)
same,AC50,[3],0.0118 µM (active)
same,IC50,[4],0.0742 µM (active)
C[C@@H]1CN(CC(=O)N2CC(C)(C)c3ncc(Cc4ccc(F)cc4)cc32)[C@@H](CN2CCOC[C@H]2C)CN1,outcome,[1],inactive
same,outcome,[2],inactive
same,outcome,[5],inactive
same,outcome,[4],inactive
O=C(CCl)Nc1cccc(NC2=NS(=O)(=O)c3ccccc32)c1,AC50,[1],11.8 µM (active)
same,AC50,[2],9.34 µM (active)
same,AC50,[5],5.25 µM (active)
CNC(=O)c1ccc2c(C(=Nc3cccc(CN(C)C)c3)c3ccccc3)c(O)[nH]c2c1,outcome,[1],inactive
same,outcome,[2],inactive
same,outcome,[5],inactive
same,outcome,[4],inactive
same,fold change,[6]; [8],0.967 (inactive)
same,fold change,[6]; [9],0.894
same,cell count,[6]; [10],7720
same,cell count,[6]; [11],7990
same,z-score,[7]; [12],-0.483 (inactive)
same,z-score,[7]; [13],-0.984
NS(=O)(=O)c1ccc(S(=O)(=O)Nc2cccc3c(Cl)c[nH]c23)cc1,AC50,[1],3.32 µM (active)
same,AC50,[2],0.934 µM (active)
same,AC50,[5],1.18 µM (active)
Cc1nn(C)c(COc2ccc(N3CCN(S(=O)(=O)N(C)C)CC3)cc2)c1-c1cccc2c(CCCOc3cccc4ccccc34)c(C(=O)O)n(CCN3CCOCC3)c12,AC50,[1],14.8 µM (active)
same,AC50,[2],18.6 µM (active)
same,AC50,[5],18.6 µM (active)
same,outcome,[4],inactive
COc1ccc2c(C(=S)N(C)CC(=O)O)cccc2c1C(F)(F)F,outcome,[1],inactive
same,outcome,[2],inactive
same,outcome,[5],inactive
same,outcome,[4],inactive
NS(=O)(=O)OC[C@@H]1C[C@@H](n2ccc3c(N[C@H]4CCc5ccccc54)ncnc32)C[C@@H]1O,AC50,[1],1.48 µM (active)
same,outcome,[2],inactive
same,outcome,[5],inactive
same,outcome,[4],inactive
CN1CCN(C2CCN(C(=O)Nc3cc(Oc4ccc(NC(=O)C5(C(=O)Nc6ccc(F)cc6)CC5)c(F)c4)ccn3)CC2)CC1,AC50,[1],18.6 µM (active)
same,AC50,[2],20.9 µM (active)
same,AC50,[3],13.2 µM (active)
same,IC50,[4],23.5 µM (active)
same,fold change,[6]; [8],0.875 (inactive)
same,fold change,[6]; [9],0.529
same,cell count,[6]; [10],3130
same,cell count,[6]; [11],3570
same,z-score,[7]; [12],-0.56 (inactive)
same,z-score,[7]; [13],0.282
N#Cc1ccnc(N2C(=O)CC[C@H]2C(=O)N(c2cncc(F)c2)[C@H](C(=O)NC2CC(F)(F)C2)c2ccccc2Cl)c1,outcome,[1],inactive
same,outcome,[2],inactive
same,outcome,[3],inactive
same,outcome,[4],inactive
Cc1[nH]nc(C(F)(F)F)c1Cc1sc2c(c1C(=O)N1C[C@](C)(O)CO1)c(=O)n(C)c(=O)n2C(C)C,outcome,[1],inactive
same,outcome,[2],inactive
same,outcome,[5],inactive
same,outcome,[4],inactive
NCC1CCN(c2nccc(-c3ccc4ccccc4c3)n2)CC1,AC50,[1],11.8 µM (active)
same,AC50,[2],16.6 µM (active)
same,AC50,[5],10.5 µM (active)
C[C@@]1(c2ncncc2F)NC(=O)c2cc(-c3cn[nH]c3)ccc21,outcome,[1],inactive
same,outcome,[2],inactive
same,outcome,[5],inactive
same,outcome,[4],inactive
